The nature of test [1]: yeast TOR pathway RPL19A-GFP modulators, primary screen, cell-based, S. cerevisiae, multiplex flow cytometry (AID 1862; in the data active = percent of DMSO control GFP below about 86%;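 also: lower values mimic rapamycin by blocking the RPL19A rise seen in DMSO cells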). The conditions noted are these: S. cerevisiae RPL19A-GFP strain, flow cytometry fluorescence, 3 h; at 10 µM; stronger effect = lower value. On the technique in general: A flow cytometer gives signals particle by particle.
A short description of test [2]: modulators of MEP2-GFP levels in yeast, primary screen, S. cerevisiae, multiplex flow cytometry (AID 1867).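 Also: median GFP channel fluorescence of barcode-gated MEP2-GFP cells measured by flow cytometry.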 The conditions noted are these: S. cerevisiae MEP2-GFP strain, 3 h, at 10 µM, stronger effect = higher value, 100% means same as DMSO wells.
The nature of test [3]: modulators of CIT2-GFP expression in yeast, primary screen, S. cerevisiae, GFP fusion, multiplex flow cytometry (AID 1870;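 active = percent response above a set limit, the screen-wide mean plus 3 SD, cut at about 130% in these data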;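 also: barcoded CIT2-GFP strain pooled with four other GFP strains with rapamycin as positive control; median GFP fluorescence per well over plate mean of DMSO wells so 100% = DMSO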). Conditions: 3 h, at 10 µM, stronger effect = higher value.
Test [4] in a line: modulators of LAP4-GFP expression in yeast, primary screen, S. cerevisiae, multiplex flow cytometry (AID 1873;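 active = GFP signal, as percent of the solvent control, above the screen mean plus 3 SD, about 149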). The conditions noted are these: 3 h, at 10 µM, stronger effect = higher value.
Test [5] can be described thus: modulators of AGP1-GFP expression in yeast TOR pathway, primary screen, cell-based, multiplex flow cytometry, S. cerevisiae (AID 1887;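 active = GFP signal above the screen-wide mean plus 3 SD, that is over about 124.5% of the solvent control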;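 also: AGP1-GFP fusion strain of S. cerevisiae within a five-strain barcoded multiplex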). Conditions: 3 h, at 10 µM, stronger effect = higher value.
Test [6] can be described thus: inhibitors of CD8+ T cell-vesicle binding, pilot screen, LFA-1/ICAM-1 modulator project, MLPCN validation set, flow cytometry (AID 2523;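 active = response below a set limit, under 55% cells CD8-positive and vesicle-bound, and CD8 cells' 90th-percentile brightness under 279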;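 as to vesicle binding response: mean PE anti-B7-1 fluorescence of CD8+ cells relative to row control; 100% = QL9-loaded vesicles with DMSO vehicle in the same plate row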). Conditions: 2C mouse CD8+ T cells, at 7 µM, stronger effect = lower value; double positive events: measured here: CD8+/vesicle+ event percentage.
Test [7] deals with Integrin beta-1 (Homo sapiens) + Integrin alpha-4 (Homo sapiens) (UniProt P13612+P05556). As to the kind of experiment: inhibition of HUTS-21 binding to VLA-4, pilot screen, VLA-4 allosteric modulator project, U937 cells, HUTS-21 mAb, flow cytometry, validation set (AID 2674;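 active = inhibition above 50%, about 3 SD of the validation set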;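 also: antibody binding induced by the VLA-4 ligand LDV present at three times its Kd; 0% = LDV ligand with antibody and no compound and 100% = antibody without LDV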). The conditions noted are these: HUTS-21 LIBS mAb binding, at 6.7 µM, stronger effect = higher value, binding induced by LDV ligand.

A short description of test [8]: superoxide lowering in aged yeast cells, pilot screen, validation compound set (AID 2706;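 active = superoxide response below 65% of plate, a cut near 3 SD across the whole screen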;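 also: yeast exposed to compound for one week at 30 degrees C before staining; 100% = mean of all compound wells on the same plate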). The conditions noted are these: S. cerevisiae aging, superoxide DHE fluorescence; at 10 µM, stronger effect = lower value.
In test [9] the target is Beta-adrenergic receptor kinase 1 (Homo sapiens) (UniProt P25098). As to the kind of experiment: GRK2 binders displacing RNA aptamer, biochemical, validation, human GRK2, bead flow cytometry (AID 488806;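 active = aptamer binding inhibition above 30%, about 3 SD of noise from non-fluorescent compounds; inactive = inhibition at or below 30%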). The conditions noted are these: bead-bound GRK2, FAM-aptamer displacement, at 10 µM, stronger effect = higher value.
The target in test [10] is AP-2 complex subunit beta (Homo sapiens) (UniProt P63010). As to the kind of experiment: inhibitors of arrestin peptide binding to AP2, pilot screen, biochemical, validation set, GST-AP2 beads, flow cytometry (AID 504541;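 active = inhibition above 54%, about 3 SD of non-fluorescent compounds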;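 also: AP2 carries R879A mutation and is captured from E. coli lysate; bead-bound FITC arrestin peptide fluorescence measuring arrestin peptide binding to AP2; 0% = DMSO wells and 100% = excess unlabeled arrestin peptide control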). The conditions noted are these: FITC arrestin peptide, at 10 µM, stronger effect = higher value, AP2 beta2 appendage fragment, R879A mutant.
Test [11] in a line: yeast V-ATPase proton transport modulators, S. cerevisiae, pHLuorin, HTS validation (AID 504600; in the data active = response above about 15%;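 also: plate controls were DMSO for no effect and reference compound for full effect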). Conditions: S. cerevisiae pHLuorin cytosolic pH, at 10 µM, stronger effect = higher value.
Test [12] relates to anti-desmoglein-3 scFv antibody binding to human DSG3. As to the kind of experiment: inhibitors of anti-DSG3 scFv binding to DSG3, pilot screen, biochemical, validation compound set, bead-based, flow cytometry (AID 588368;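 active = binding below the plate cutoff, the plate median minus 3 SD, with a reading above zero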;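 also: signal is the median channel fluorescence of bead-bound GFP antibody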). Conditions: Protein G beads, DSG3-Fc, scFv-GFP binding, at 10 µM, stronger effect = lower value.
Test [13] in a line: inhibitors of fungal efflux pumps CDR1, CDR2, MDR1, pilot screen, validation compound set, multiplex, phenotypic (AID 588506;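 active = efflux inhibition above 0.42, the validation set average plus 4 SD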;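 also: Nile Red retained in cells so higher fluorescence means more efflux inhibition; 0 = negative control wells and 1 = enniatin B 25 µM full block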). The conditions noted are these: S. cerevisiae pump-expressing triplex, Nile Red efflux flow cytometry; at 10 µM; stronger effect = higher value; the pumps come from Candida albicans.
In test [14] the target is ATP-binding cassette sub-family B member 6 (Homo sapiens) (UniProt Q9NP58). As to the kind of experiment: ABCB6 transporter inhibitors, pilot screen, K562-ABCB6 cells, flow cytometry, validation set (AID 588550;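 active = inhibition above the screen-wide mean plus 3 SD, about 51%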;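 also: 0% = DMSO wells and 100% = benzethonium chloride 70 µM positive control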). The conditions noted are these: K562-ABCB6 porphyrin accumulation, 1 h, at 10 µM, stronger effect = higher value.
A short description of test [15]: promoters of myeloid differentiation in arrested cells, primary screen, cell-based, GFP/MAC1 double positive, flow cytometry, validation set (AID 588685;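 active = differentiation response of at least 50%, scaled between solvent and reference control, from cells with both markers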;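 also: compound exposure lasts four days before antibody staining and flow analysis; 0% = DMSO wells and 100% = 5 µM fulvestrant positive control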). Conditions: ER-HoxA9 marrow cells, stronger effect = higher value, normalized: vehicle 0, fulvestrant 100.

Results filed as inconclusive are left out. Activity calls are given as the source filed them.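 The calls were made as follows, unless noted: active = GFP response, as percent of the DMSO control, above the screen-wide mean plus 3 SD, about 139; inconclusive = no response measured because the compound's own fluorescence interfered; inactive = the rest.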

ATP-binding cassette sub-family B member 6 (Homo sapiens), sequence (Q9NP58 whole entry, looked up): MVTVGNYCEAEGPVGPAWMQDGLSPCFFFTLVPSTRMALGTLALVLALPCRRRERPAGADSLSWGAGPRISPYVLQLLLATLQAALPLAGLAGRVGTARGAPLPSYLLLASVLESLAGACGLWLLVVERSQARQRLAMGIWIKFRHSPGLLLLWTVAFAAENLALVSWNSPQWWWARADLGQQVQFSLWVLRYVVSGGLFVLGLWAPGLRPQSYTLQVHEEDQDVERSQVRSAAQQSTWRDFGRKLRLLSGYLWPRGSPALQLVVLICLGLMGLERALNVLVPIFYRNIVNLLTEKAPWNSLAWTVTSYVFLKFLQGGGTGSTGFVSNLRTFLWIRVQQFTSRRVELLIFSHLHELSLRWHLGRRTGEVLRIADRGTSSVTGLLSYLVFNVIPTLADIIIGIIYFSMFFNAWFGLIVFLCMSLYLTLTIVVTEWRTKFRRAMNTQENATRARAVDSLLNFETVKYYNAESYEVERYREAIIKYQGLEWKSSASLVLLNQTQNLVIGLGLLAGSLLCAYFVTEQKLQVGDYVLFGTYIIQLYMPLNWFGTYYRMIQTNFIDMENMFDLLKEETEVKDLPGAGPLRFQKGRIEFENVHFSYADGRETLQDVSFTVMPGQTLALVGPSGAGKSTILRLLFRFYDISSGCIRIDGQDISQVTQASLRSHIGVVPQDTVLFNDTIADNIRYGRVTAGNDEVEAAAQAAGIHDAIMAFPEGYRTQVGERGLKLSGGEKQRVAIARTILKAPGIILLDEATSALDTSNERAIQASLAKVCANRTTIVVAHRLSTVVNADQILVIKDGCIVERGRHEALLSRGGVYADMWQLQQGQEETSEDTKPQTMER
AP-2 complex subunit beta (Homo sapiens), sequence (P63010 whole entry, looked up, the tested form may be a part, one chain of several): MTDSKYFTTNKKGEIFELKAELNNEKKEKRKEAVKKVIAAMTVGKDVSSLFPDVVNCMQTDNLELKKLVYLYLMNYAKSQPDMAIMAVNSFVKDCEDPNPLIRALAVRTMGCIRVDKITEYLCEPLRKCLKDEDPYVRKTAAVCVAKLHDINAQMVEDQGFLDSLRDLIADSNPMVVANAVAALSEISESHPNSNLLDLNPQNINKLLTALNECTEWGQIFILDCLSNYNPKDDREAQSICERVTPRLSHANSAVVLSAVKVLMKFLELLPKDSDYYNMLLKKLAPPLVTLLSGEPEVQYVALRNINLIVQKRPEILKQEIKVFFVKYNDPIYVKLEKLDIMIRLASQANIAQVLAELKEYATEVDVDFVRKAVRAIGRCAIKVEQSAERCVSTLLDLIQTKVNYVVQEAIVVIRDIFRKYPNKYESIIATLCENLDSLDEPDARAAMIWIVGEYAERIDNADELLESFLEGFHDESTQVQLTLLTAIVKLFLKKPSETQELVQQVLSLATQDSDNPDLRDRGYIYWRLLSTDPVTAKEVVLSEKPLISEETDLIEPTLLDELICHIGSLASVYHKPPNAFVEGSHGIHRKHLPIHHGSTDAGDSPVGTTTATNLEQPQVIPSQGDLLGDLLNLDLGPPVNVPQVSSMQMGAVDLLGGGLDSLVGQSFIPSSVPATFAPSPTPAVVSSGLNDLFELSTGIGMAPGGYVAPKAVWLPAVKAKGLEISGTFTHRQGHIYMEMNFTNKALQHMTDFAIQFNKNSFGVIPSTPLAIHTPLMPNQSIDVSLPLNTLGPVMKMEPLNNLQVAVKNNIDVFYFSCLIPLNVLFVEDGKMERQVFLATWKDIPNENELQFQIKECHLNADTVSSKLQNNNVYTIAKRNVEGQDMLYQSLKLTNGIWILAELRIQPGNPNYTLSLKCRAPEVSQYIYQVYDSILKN
Beta-adrenergic receptor kinase 1 (Homo sapiens), sequence (P25098 whole entry, looked up): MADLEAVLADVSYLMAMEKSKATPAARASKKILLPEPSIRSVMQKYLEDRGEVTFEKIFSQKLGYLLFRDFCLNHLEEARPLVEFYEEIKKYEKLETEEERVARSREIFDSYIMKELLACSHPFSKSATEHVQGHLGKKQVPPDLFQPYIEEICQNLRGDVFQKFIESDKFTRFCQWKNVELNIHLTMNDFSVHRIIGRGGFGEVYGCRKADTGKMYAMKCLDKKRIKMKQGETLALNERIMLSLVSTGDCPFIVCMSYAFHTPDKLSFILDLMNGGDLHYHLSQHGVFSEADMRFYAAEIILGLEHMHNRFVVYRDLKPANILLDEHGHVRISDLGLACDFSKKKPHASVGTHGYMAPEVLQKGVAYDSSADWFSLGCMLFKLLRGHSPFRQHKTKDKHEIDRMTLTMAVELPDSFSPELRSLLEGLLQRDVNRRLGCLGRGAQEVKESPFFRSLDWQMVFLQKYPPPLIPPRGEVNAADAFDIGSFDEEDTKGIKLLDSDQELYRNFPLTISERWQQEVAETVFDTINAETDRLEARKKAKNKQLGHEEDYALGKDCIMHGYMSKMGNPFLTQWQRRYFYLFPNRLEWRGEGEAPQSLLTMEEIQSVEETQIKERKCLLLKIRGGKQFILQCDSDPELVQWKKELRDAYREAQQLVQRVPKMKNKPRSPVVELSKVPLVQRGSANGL
Integrin beta-1 (Homo sapiens) + Integrin alpha-4 (Homo sapiens), sequence (P05556 whole entry, looked up): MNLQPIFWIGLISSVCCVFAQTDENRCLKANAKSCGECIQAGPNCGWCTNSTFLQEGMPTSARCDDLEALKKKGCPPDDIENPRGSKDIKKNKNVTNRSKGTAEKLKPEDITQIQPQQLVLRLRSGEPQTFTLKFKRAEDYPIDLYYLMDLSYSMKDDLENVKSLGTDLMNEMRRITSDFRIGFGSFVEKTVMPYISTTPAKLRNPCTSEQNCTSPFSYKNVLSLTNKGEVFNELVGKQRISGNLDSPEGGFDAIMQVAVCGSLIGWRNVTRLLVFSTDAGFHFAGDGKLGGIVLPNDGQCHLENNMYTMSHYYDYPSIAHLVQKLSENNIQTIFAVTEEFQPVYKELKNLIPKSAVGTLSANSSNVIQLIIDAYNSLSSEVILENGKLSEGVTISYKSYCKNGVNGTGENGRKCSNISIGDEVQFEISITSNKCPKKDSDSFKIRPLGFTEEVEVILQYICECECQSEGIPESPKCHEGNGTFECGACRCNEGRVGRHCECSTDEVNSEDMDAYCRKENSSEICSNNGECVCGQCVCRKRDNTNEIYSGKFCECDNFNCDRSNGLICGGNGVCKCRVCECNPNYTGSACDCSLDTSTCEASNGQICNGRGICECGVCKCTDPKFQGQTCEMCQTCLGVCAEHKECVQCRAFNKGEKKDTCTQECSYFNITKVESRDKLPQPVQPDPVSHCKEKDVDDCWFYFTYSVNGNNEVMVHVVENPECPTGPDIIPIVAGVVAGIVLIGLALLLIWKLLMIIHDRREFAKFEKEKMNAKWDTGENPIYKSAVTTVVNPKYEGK
Integrin beta-1 (Homo sapiens) + Integrin alpha-4 (Homo sapiens), sequence (P13612 whole entry, looked up): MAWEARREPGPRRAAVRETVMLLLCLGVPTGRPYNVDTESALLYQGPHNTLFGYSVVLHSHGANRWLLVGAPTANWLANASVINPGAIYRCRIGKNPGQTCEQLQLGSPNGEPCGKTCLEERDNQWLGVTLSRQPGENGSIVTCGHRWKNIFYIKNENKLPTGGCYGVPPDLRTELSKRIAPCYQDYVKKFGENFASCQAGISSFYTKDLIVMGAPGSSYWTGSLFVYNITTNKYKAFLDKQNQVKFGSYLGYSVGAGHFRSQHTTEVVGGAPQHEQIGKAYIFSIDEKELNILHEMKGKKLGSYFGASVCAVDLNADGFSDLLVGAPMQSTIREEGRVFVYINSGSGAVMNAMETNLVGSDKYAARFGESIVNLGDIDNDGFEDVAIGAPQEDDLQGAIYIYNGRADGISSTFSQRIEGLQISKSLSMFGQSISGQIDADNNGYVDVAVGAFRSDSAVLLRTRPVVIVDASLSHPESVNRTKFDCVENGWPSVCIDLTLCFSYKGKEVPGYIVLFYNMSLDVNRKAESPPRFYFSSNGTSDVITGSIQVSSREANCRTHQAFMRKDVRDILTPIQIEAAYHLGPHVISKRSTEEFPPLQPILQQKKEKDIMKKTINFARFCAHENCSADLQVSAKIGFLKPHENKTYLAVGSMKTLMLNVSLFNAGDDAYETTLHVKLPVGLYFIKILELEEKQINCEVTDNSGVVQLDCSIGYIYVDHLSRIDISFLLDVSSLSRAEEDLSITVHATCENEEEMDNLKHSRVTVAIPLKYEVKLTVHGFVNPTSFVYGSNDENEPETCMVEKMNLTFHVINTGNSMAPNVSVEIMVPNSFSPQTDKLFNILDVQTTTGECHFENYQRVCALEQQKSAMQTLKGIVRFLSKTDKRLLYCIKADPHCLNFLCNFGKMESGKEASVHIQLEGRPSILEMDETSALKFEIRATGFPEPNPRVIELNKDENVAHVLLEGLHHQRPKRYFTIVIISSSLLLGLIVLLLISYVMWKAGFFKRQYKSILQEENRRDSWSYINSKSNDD

The term inhibition denotes the relative decrease from the control value, in per cent. With `COc1c(C)cc(C(=O)C2CCCN(Cc3ccc(Oc4ncccn4)cc3)C2)cc1C` (stereo not given), in [1], the percent of DMSO control GFP is 99.5% (inactive). Moreover, the values for the GFP response vs DMSO in test [2] and in test [4] were 107% (inactive) and 103% (inactive), respectively. The percent response of DMSO control in test [3] is 112% (inactive). In addition, the GFP response, % of DMSO in test [5] was 103% (inactive). Further, the double positive events in [6] was 56.4%. Further, the vesicle binding response in [6] was 202% (inactive). For the same compound, the inhibition is -4.9% (inactive) in [7], 4.02% (inactive) in test [10] and 5% (inactive) in test [14]. Also, in test [8], the superoxide response (% of plate) is 99.2% (inactive). In test [9], the aptamer binding inhibition is 0% (inactive). Besides, the response in test [11] was 0.79% (inactive). For the same compound, the binding (% of control) in test [12] is 101% (inactive). For the same compound, the efflux inhibition (fraction of control) in test [13] is -0.01 (inactive). Besides, the differentiation response in [15] was -30.9% (inactive).
On to `CN1CCC(OC(c2ccccc2)c2ccccc2)CC1`, for which the percent of DMSO control GFP in test [1] was 104% (inactive). Also, the GFP response vs DMSO in test [2] and in [4] was 105% (inactive) each time. Further, the percent response of DMSO control in test [3] was 104% (inactive). Moreover, in [5], the GFP response, % of DMSO is 104% (inactive). Moreover, the double positive events in [6] amounted to 66.3%. Moreover, the vesicle binding response in test [6] was 186% (inactive). Besides, the inhibition was 7.22% (inactive) in test [7], -2.62% (inactive) in test [10] and 9% (inactive) in [14]. For the same compound, the superoxide response (% of plate) in test [8] was 95.8% (inactive). In addition, the aptamer binding inhibition in test [9] is 3% (inactive). Further, the response in test [11] is 1.48% (inactive). The binding (% of control) in test [12] is 102% (inactive). Also, the efflux inhibition (fraction of control) in test [13] is 0.03 (inactive). Besides, in test [15], the differentiation response was 4.64% (inactive).
As to `COc1ccc(C2C(=O)c3ccccc3C2=O)cc1`, in test [1], the percent of DMSO control GFP is 97.8% (inactive). The results for the GFP response vs DMSO in [2] and in [4] were 101% (inactive) and 111% (inactive), respectively. In addition, in [3], the percent response of DMSO control was 102% (inactive). The GFP response, % of DMSO in test [5] was 94.8% (inactive). Besides, the double positive events in [6] turned out to be 55.9%. In [6], the vesicle binding response is 198% (inactive). For the same compound, the inhibition in test [7] was 0.69% (inactive); in [10], -15.3% (inactive); in [14] it was 4% (inactive). Moreover, the superoxide response (% of plate) in [8] was 96.8% (inactive). For the same compound, the aptamer binding inhibition in test [9] was 1% (inactive). The response in test [11] was -9.82% (inactive). Also, in test [12], the binding (% of control) is 95.6% (inactive). Also, the efflux inhibition (fraction of control) in [13] is -0.24 (inactive). The differentiation response in test [15] was -18% (inactive).
Take `CCN(Cc1ccncc1)Cc1nc(Cc2ccccc2Cl)no1`: the percent of DMSO control GFP in test [1] is 95.8% (inactive). In addition, the GFP response vs DMSO was 98.9% (inactive) in test [2] and 95.4% (inactive) in test [4]. Besides, the percent response of DMSO control in test [3] is 102% (inactive). Further, the GFP response, % of DMSO in test [5] is 94.2% (inactive). The compound further gave a double positive events in [6] of 53.4%. For the same compound, in test [6], the vesicle binding response is 164% (inactive). Moreover, the values for the inhibition in [7], in test [10] and in test [14] were -12.4% (inactive), 8.49% (inactive) and 7% (inactive), respectively. The superoxide response (% of plate) in [8] was 111% (inactive). The aptamer binding inhibition in test [9] was 2% (inactive). Besides, the response in test [11] was 2.76% (inactive). The binding (% of control) in test [12] was 101% (inactive). Also, the efflux inhibition (fraction of control) in test [13] was 0.25 (inactive). For the same compound, the differentiation response in test [15] was -27.6% (inactive).
Regarding `CCOC(=O)c1oc2cc(OCC(N)=O)ccc2c(=O)c1-c1ccc(OC)c(OC)c1`, the percent of DMSO control GFP in test [1] was 109% (inactive). Moreover, the GFP response vs DMSO in test [2] was 97.9% (inactive); in test [4] it was 94.3% (inactive). Besides, the percent response of DMSO control in test [3] was 107% (inactive). The GFP response, % of DMSO in test [5] is 101% (inactive). This compound also returned a double positive events in [6] of 62.1%. In test [6], the vesicle binding response is 207% (inactive). The inhibition was 24.9% (inactive) in [7], 2.96% (inactive) in [10] and 8% (inactive) in [14]. Further, in test [8], the superoxide response (% of plate) is 90.1% (inactive). In [9], the aptamer binding inhibition is 1% (inactive). In addition, the response in [11] is -0.67% (inactive). Moreover, in [12], the binding (% of control) was 100% (inactive). For the same compound, in test [13], the efflux inhibition (fraction of control) is -0.01 (inactive). Besides, the differentiation response in test [15] is -18% (inactive).

The record behind these values is PubChem BioAssay.
